# Measurements published in publication PMC7862700, “An all-to-all approach to the identification of sequence-specific readers for epigenetic DNA modifications on cytosine”.
# Target: T1, FLI1 (Homo sapiens, UniProt Q01543 1-452)
# T1 sequence: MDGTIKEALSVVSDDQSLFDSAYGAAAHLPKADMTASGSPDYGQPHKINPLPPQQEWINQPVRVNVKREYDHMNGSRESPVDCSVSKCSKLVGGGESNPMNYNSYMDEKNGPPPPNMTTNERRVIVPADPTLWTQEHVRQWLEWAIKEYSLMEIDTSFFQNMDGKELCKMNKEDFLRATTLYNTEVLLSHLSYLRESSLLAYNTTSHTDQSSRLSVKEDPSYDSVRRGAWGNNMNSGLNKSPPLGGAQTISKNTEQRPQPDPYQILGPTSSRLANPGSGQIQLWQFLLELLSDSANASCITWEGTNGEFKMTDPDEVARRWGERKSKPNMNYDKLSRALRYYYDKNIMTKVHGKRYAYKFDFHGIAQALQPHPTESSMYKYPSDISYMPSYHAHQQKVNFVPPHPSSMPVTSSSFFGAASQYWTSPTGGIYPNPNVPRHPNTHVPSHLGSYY
# Assay: DAPPL (digital affinity profiling via proximity ligation, sequencing); 10 mM Tris-HCl pH 7.5, 50 mM NaCl, 1 mM DTT, 4% glycerol, room temperature, 30 min; GST-TFs on glutathione beads, 16-mer random dsDNA library, 0.1% formaldehyde crosslink after washing; high values mean tight binding
# Settings: protein: recombinant; tags: N-terminal GST; dsDNA, one strand shown
# How it was run: (§1)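 A tag-only sample was pooled with DNA-barcoded human transcription factors that had been expressed in yeast as GST fusions and captured on glutathione beads. The pools were incubated for 30 min at room temperature with 200 nmole of a random double-stranded 16-mer DNA library in Tris/NaCl/DTT/glycerol buffer, then washed, crosslinked with 0.1% formaldehyde, proximity-ligated (BsaI/T4 ligase, 1 h, 37 °C), PCR-amplified and sequenced on an Illumina NextSeq500. Binding signal is each hexamer's read frequency for a factor divided by its frequency for the tag-only sample.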
row,Sequence,binding signal
1,CATTCT,"1.37 fold enrichment (6-mer frequency, TF over GST control)"
2,TCGACT,"1.33 fold enrichment (6-mer frequency, TF over GST control)"
3,CTGTTT,"1.48 fold enrichment (6-mer frequency, TF over GST control)"
4,TACGCG,"1.12 fold enrichment (6-mer frequency, TF over GST control)"
5,GCTAAA,"1.06 fold enrichment (6-mer frequency, TF over GST control)"
6,AATCAA,"1.1 fold enrichment (6-mer frequency, TF over GST control)"
7,AATGCC,"1.06 fold enrichment (6-mer frequency, TF over GST control)"
8,ACACTT,"1.63 fold enrichment (6-mer frequency, TF over GST control)"
9,CCTATG,"1.14 fold enrichment (6-mer frequency, TF over GST control)"
10,AAGTAT,"1.44 fold enrichment (6-mer frequency, TF over GST control)"
11,CTCCGG,"1.45 fold enrichment (6-mer frequency, TF over GST control)"
12,TACTAC,"1.29 fold enrichment (6-mer frequency, TF over GST control)"
13,CCCTAC,"1.5 fold enrichment (6-mer frequency, TF over GST control)"
14,AATGGT,"1.52 fold enrichment (6-mer frequency, TF over GST control)"
15,ACCTTA,"1.34 fold enrichment (6-mer frequency, TF over GST control)"
16,TCCTCG,"1.6 fold enrichment (6-mer frequency, TF over GST control)"
17,TACCTC,"1.25 fold enrichment (6-mer frequency, TF over GST control)"
18,ATTTCA,"1.23 fold enrichment (6-mer frequency, TF over GST control)"
19,AATTAC,"1.24 fold enrichment (6-mer frequency, TF over GST control)"
20,CTTATT,"1.61 fold enrichment (6-mer frequency, TF over GST control)"

row,Sequence,binding signal
1,TATTCA,"1.31 fold enrichment (6-mer frequency, TF over GST control)"
2,TTCCTG,"2.3 fold enrichment (6-mer frequency, TF over GST control)"
3,CGCGCT,"1.25 fold enrichment (6-mer frequency, TF over GST control)"
4,TTATCT,"1.37 fold enrichment (6-mer frequency, TF over GST control)"
5,TCCATT,"1.34 fold enrichment (6-mer frequency, TF over GST control)"
6,CTGATT,"1.18 fold enrichment (6-mer frequency, TF over GST control)"
7,AACATT,"1.37 fold enrichment (6-mer frequency, TF over GST control)"
8,TTAAGC,"1.18 fold enrichment (6-mer frequency, TF over GST control)"
9,GGCTCC,"1.33 fold enrichment (6-mer frequency, TF over GST control)"
10,CTATTC,"1.33 fold enrichment (6-mer frequency, TF over GST control)"
11,ACCGAT,"1.14 fold enrichment (6-mer frequency, TF over GST control)"
12,AATAAT,"1.23 fold enrichment (6-mer frequency, TF over GST control)"
13,CGATGG,"1.36 fold enrichment (6-mer frequency, TF over GST control)"
14,TTATCC,"1.47 fold enrichment (6-mer frequency, TF over GST control)"
15,ATGCGC,"1.15 fold enrichment (6-mer frequency, TF over GST control)"
16,ATTCAC,"1.23 fold enrichment (6-mer frequency, TF over GST control)"
17,TGCGAT,"1.12 fold enrichment (6-mer frequency, TF over GST control)"
18,TACTTT,"1.32 fold enrichment (6-mer frequency, TF over GST control)"
19,ACGCTT,"1.4 fold enrichment (6-mer frequency, TF over GST control)"
20,CCCGCA,"1.23 fold enrichment (6-mer frequency, TF over GST control)"

# Target: T2, ELK1 (Homo sapiens, UniProt P19419 1-428)
# T2 sequence: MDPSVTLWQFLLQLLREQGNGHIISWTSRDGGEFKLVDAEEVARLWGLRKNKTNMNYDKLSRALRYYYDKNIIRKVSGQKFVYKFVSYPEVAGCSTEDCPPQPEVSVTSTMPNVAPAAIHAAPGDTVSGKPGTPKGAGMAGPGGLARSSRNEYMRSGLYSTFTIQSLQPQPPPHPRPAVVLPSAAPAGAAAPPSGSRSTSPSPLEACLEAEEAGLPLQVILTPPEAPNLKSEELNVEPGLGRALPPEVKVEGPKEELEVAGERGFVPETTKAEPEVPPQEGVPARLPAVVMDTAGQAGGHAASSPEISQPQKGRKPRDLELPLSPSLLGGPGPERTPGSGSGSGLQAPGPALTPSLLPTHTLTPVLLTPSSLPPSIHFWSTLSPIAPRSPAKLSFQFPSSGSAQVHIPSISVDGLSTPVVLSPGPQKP
# Assay: as above
# Settings: protein: recombinant; tags: N-terminal GST; dsDNA, one strand shown
# How it was run: as §1
row,Sequence,binding signal
1,CATTCT,"1.33 fold enrichment (6-mer frequency, TF over GST control)"
2,TCGACT,"1.34 fold enrichment (6-mer frequency, TF over GST control)"
3,CTGTTT,"1.36 fold enrichment (6-mer frequency, TF over GST control)"
4,TACGCG,"1.14 fold enrichment (6-mer frequency, TF over GST control)"
5,GCTAAA,"1.12 fold enrichment (6-mer frequency, TF over GST control)"
6,AATCAA,"1.18 fold enrichment (6-mer frequency, TF over GST control)"
7,AATGCC,"1.19 fold enrichment (6-mer frequency, TF over GST control)"
8,ACACTT,"1.7 fold enrichment (6-mer frequency, TF over GST control)"
9,CCTATG,"1.31 fold enrichment (6-mer frequency, TF over GST control)"
10,AAGTAT,"1.4 fold enrichment (6-mer frequency, TF over GST control)"
11,CTCCGG,"1.58 fold enrichment (6-mer frequency, TF over GST control)"
12,TACTAC,"1.35 fold enrichment (6-mer frequency, TF over GST control)"
13,CCCTAC,"1.49 fold enrichment (6-mer frequency, TF over GST control)"
14,AATGGT,"1.38 fold enrichment (6-mer frequency, TF over GST control)"
15,ACCTTA,"1.24 fold enrichment (6-mer frequency, TF over GST control)"
16,TCCTCG,"1.33 fold enrichment (6-mer frequency, TF over GST control)"
17,TACCTC,"1.29 fold enrichment (6-mer frequency, TF over GST control)"
18,ATTTCA,"1.17 fold enrichment (6-mer frequency, TF over GST control)"
19,AATTAC,"1.19 fold enrichment (6-mer frequency, TF over GST control)"
20,CTTATT,"1.39 fold enrichment (6-mer frequency, TF over GST control)"

row,Sequence,binding signal
1,TATTCA,"1.26 fold enrichment (6-mer frequency, TF over GST control)"
2,TTCCTG,"2.3 fold enrichment (6-mer frequency, TF over GST control)"
3,CGCGCT,"1.32 fold enrichment (6-mer frequency, TF over GST control)"
4,TTATCT,"1.2 fold enrichment (6-mer frequency, TF over GST control)"
5,TCCATT,"1.16 fold enrichment (6-mer frequency, TF over GST control)"
6,CTGATT,"1.21 fold enrichment (6-mer frequency, TF over GST control)"
7,AACATT,"1.26 fold enrichment (6-mer frequency, TF over GST control)"
8,TTAAGC,"1.18 fold enrichment (6-mer frequency, TF over GST control)"
9,GGCTCC,"1.29 fold enrichment (6-mer frequency, TF over GST control)"
10,CTATTC,"1.34 fold enrichment (6-mer frequency, TF over GST control)"
11,ACCGAT,"1.12 fold enrichment (6-mer frequency, TF over GST control)"
12,AATAAT,"1.24 fold enrichment (6-mer frequency, TF over GST control)"
13,CGATGG,"1.4 fold enrichment (6-mer frequency, TF over GST control)"
14,TTATCC,"1.39 fold enrichment (6-mer frequency, TF over GST control)"
15,ATGCGC,"1.18 fold enrichment (6-mer frequency, TF over GST control)"
16,ATTCAC,"1.2 fold enrichment (6-mer frequency, TF over GST control)"
17,TGCGAT,"1.12 fold enrichment (6-mer frequency, TF over GST control)"
18,TACTTT,"1.48 fold enrichment (6-mer frequency, TF over GST control)"
19,ACGCTT,"1.34 fold enrichment (6-mer frequency, TF over GST control)"
20,CCCGCA,"1.2 fold enrichment (6-mer frequency, TF over GST control)"

# Target: T3, GABPA (Homo sapiens, UniProt Q06546 1-454)
# T3 sequence: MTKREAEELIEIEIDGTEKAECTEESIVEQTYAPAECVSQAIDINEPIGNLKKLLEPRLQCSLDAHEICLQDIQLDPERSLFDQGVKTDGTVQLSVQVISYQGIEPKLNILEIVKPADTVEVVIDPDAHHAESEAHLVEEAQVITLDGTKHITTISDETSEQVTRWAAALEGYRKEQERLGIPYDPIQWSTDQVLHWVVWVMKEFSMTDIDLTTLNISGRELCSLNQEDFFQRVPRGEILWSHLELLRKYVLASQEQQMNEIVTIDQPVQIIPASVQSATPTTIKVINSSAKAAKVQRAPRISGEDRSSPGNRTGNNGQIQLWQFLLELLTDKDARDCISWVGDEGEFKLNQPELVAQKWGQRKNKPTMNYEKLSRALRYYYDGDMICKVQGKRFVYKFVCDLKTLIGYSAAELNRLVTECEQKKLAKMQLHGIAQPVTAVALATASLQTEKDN
# Assay: as above
# Settings: protein: recombinant; tags: N-terminal GST; dsDNA, one strand shown
# How it was run: as §1
row,Sequence,binding signal
1,CATTCT,"1.25 fold enrichment (6-mer frequency, TF over GST control)"
2,TCGACT,"1.3 fold enrichment (6-mer frequency, TF over GST control)"
3,CTGTTT,"1.41 fold enrichment (6-mer frequency, TF over GST control)"
4,TACGCG,"1.24 fold enrichment (6-mer frequency, TF over GST control)"
5,GCTAAA,"1.07 fold enrichment (6-mer frequency, TF over GST control)"
6,AATCAA,"1.15 fold enrichment (6-mer frequency, TF over GST control)"
7,AATGCC,"1.17 fold enrichment (6-mer frequency, TF over GST control)"
8,ACACTT,"1.53 fold enrichment (6-mer frequency, TF over GST control)"
9,CCTATG,"1.31 fold enrichment (6-mer frequency, TF over GST control)"
10,AAGTAT,"1.4 fold enrichment (6-mer frequency, TF over GST control)"
11,CTCCGG,"1.68 fold enrichment (6-mer frequency, TF over GST control)"
12,TACTAC,"1.31 fold enrichment (6-mer frequency, TF over GST control)"
13,CCCTAC,"1.33 fold enrichment (6-mer frequency, TF over GST control)"
14,AATGGT,"1.36 fold enrichment (6-mer frequency, TF over GST control)"
15,ACCTTA,"1.19 fold enrichment (6-mer frequency, TF over GST control)"
16,TCCTCG,"1.47 fold enrichment (6-mer frequency, TF over GST control)"
17,TACCTC,"1.33 fold enrichment (6-mer frequency, TF over GST control)"
18,ATTTCA,"1.23 fold enrichment (6-mer frequency, TF over GST control)"
19,AATTAC,"1.26 fold enrichment (6-mer frequency, TF over GST control)"
20,CTTATT,"1.41 fold enrichment (6-mer frequency, TF over GST control)"

row,Sequence,binding signal
1,TATTCA,"1.23 fold enrichment (6-mer frequency, TF over GST control)"
2,TTCCTG,"2.17 fold enrichment (6-mer frequency, TF over GST control)"
3,CGCGCT,"1.13 fold enrichment (6-mer frequency, TF over GST control)"
4,TTATCT,"1.41 fold enrichment (6-mer frequency, TF over GST control)"
5,TCCATT,"1.3 fold enrichment (6-mer frequency, TF over GST control)"
6,CTGATT,"1.14 fold enrichment (6-mer frequency, TF over GST control)"
7,AACATT,"1.35 fold enrichment (6-mer frequency, TF over GST control)"
8,TTAAGC,"1.24 fold enrichment (6-mer frequency, TF over GST control)"
9,GGCTCC,"1.44 fold enrichment (6-mer frequency, TF over GST control)"
10,CTATTC,"1.34 fold enrichment (6-mer frequency, TF over GST control)"
11,ACCGAT,"1.2 fold enrichment (6-mer frequency, TF over GST control)"
12,AATAAT,"1.31 fold enrichment (6-mer frequency, TF over GST control)"
13,CGATGG,"1.36 fold enrichment (6-mer frequency, TF over GST control)"
14,TTATCC,"1.37 fold enrichment (6-mer frequency, TF over GST control)"
15,ATGCGC,"1.18 fold enrichment (6-mer frequency, TF over GST control)"
16,ATTCAC,"1.22 fold enrichment (6-mer frequency, TF over GST control)"
17,TGCGAT,"1.28 fold enrichment (6-mer frequency, TF over GST control)"
18,TACTTT,"1.41 fold enrichment (6-mer frequency, TF over GST control)"
19,ACGCTT,"1.37 fold enrichment (6-mer frequency, TF over GST control)"
20,CCCGCA,"1.25 fold enrichment (6-mer frequency, TF over GST control)"
